High-throughput results (PubChem)
Shown are actives, neighbours in structure and some others; about 5.4% of the full set was active somewhere.
A3G deaminase: blocks human APOBEC3G single-stranded DNA deamination | Q9HC16 | recombinant A3G, ssDNA deamination FAM/TAMRA fluorescence | inhibition, % at 20 µM | hit rate 0.28% among 330,000;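 active = inhibition of at least 40% at 20 µM, with no more than 30% in the related APOBEC3A deaminase screen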
aDG glyco up: increases alpha dystroglycan glycosylation; Pro5-aDG cells, alpha-DG glycosylation AlphaScreen (IIH6); 0% Pro5, 100% B10-LARGE cell signal; activation, % at 10 µM; hit rate 0.22% among 360,000; AID 624168;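 active = activation of at least 8% versus controls, or a plate z-score of at least 8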;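 also: Pro5 are CHO cells carrying HIG-tagged alpha-DG that lacks glycosylation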
ALR inh: human ALR oxidase inhibition via reduced H2O2 | hit rate 3.8% among 290,000 | purified ALR, DTT oxidation, H2O2 HRP-luminol luminescence | P55789 | inhibition, % (concentration not given with the values);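 active = mean replicate inhibition above about 79%, with every replicate also reaching it, limit read from the data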
A3A deaminase: blocks human APOBEC3A ssDNA deamination; recombinant A3A, FAM/TAMRA ssDNA deamination fluorescence; inhibition, % at 20 µM; hit rate 0.41% among 330,000;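 active = at least 40% inhibition at 20 µM here, with at most 30% in a related deaminase screen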
Target sequence (P31941 whole entry, looked up): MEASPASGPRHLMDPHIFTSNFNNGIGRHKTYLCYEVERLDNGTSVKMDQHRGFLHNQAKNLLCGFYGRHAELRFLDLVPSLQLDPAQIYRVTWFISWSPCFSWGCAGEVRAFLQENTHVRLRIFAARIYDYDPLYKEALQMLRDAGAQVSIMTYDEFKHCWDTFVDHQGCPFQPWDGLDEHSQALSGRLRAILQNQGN
rCAG binder: r(CAG) repeat RNA binding. inhibition, % at 3 µM. TO-PRO-1 dye displacement fluorescence. hit rate 1.3% among 370,000. AID 651821;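 active = inhibition above the plate cutoff, the mean of all test compounds on that plate plus 3 SD, cut at about 35% in these data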;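 also: higher means more dye released from RNA so lower well fluorescence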
PHOSPHO1 inh: blocks human PHOSPHO1 phosphatase activity; Q8TCT1; recombinant PHOSPHO1, absorbance phosphatase assay; inhibition, % at 13.3 µM; hit rate 1.1% among 290,000; in the data active = inhibition above about 60%
Target sequence (Q8TCT1 whole entry, looked up): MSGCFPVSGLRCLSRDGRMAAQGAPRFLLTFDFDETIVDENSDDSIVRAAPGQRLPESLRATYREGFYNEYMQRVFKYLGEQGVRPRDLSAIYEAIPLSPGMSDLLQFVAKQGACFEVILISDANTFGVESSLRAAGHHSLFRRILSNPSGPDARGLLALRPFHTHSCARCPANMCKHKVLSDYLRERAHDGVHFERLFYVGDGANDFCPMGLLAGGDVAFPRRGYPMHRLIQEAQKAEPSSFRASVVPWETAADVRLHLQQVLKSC
Large screens that a line does not name were inactive.

COc1ccc([C@H]2OC(=O)C[C@H]2C(=O)N2CCN(C(=O)C3CCCO3)CC2)cc1OC (some centres undefined)	none (no result: A3G deaminase, aDG glyco up, ALR inh, A3A deaminase, PHOSPHO1 inh)
Cc1ccc2oc(-c3cccc(NC(=S)NC(=O)c4cccs4)c3)nc2c1	none
Cc1oc(-c2ccc(Cl)cc2)nc1CS(=O)CC(=O)NCc1ccco1 (centres undefined)	ALR inh 98.6
Nc1ccc(CCc2nc3ccccc3o2)cc1	ALR inh 91
COc1cnn(-c2ccc(C)cc2)c(=O)c1SCc1ccccc1	PHOSPHO1 inh 80.7
CCOC(=O)c1c(C)n(O)c2ccc(Cl)cc2c1=O	none
CC(C)(C)c1nnc(SCC(=O)Nc2ccc(N3CCCCC3)cc2)n1N	ALR inh 99.2 (no result: PHOSPHO1 inh)
C=CCn1c(SCC(=O)Nc2ccc(NC(=O)c3ccco3)c(OC)c2)nnc1-c1ccncc1	ALR inh 99
O=C1CC(C(=O)Nc2ccc(F)cc2)S/C(=N\N=C\c2ccco2)N1 (centres undefined)	ALR inh 96
Nc1cc2c([N+](=O)[O-])cccc2o1	ALR inh 85
Cn1c(CO)cnc1SCC(=O)c1ccc(F)cc1	none (no result: ALR inh)
O=C(O)C1C(c2ccccc2)C(C(=O)N2CCOCC2)C1c1ccccc1 (centres undefined)	none
CCOC(=O)c1sc(N/N=C/c2cccc(C)c2)nc1C	none
Oc1ccc(/C=N\Nc2cc(N3CCOCC3)nc(N3CCOCC3)n2)c(O)c1	ALR inh 85
Cc1sc2nc(CSC(C)C(=O)Nc3ccc(C#N)cc3)[nH]c(=O)c2c1C (centres undefined)	ALR inh 98.3 (no result: PHOSPHO1 inh)
OCCNc1nc2ccccc2nc1NCCO	none
COC(=O)[C@]12C[C@H](CC(=O)N3CCCCC3)C(=O)N(Cc3ccccc3)C1=C[C@H](COCc1ccccc1)O[C@@H]2C	none (no result: A3G deaminase, aDG glyco up, ALR inh, A3A deaminase, PHOSPHO1 inh)
O=C(CC1Oc2ccccc2NC1=O)NCCc1ccccc1 (centres undefined)	ALR inh 86
O=S(=O)(c1ccc(F)cc1)N1CCCc2nc(-c3ccccc3)ccc21	none (no result: A3G deaminase, aDG glyco up, ALR inh, A3A deaminase, PHOSPHO1 inh)
CC(=O)N1[C@@H](CO)[C@@H](c2ccc(-c3cccc(F)c3)cc2)[C@@H]1CNCC1CCC1	none (no result: A3G deaminase, aDG glyco up, ALR inh, A3A deaminase, PHOSPHO1 inh)
COC(=O)C1=C(C)N(Cc2ccccc2C(F)(F)F)C(=NCC2CC2)NC1c1ccc(C(F)(F)F)cc1 (centres undefined)	none (no result: A3G deaminase, aDG glyco up, ALR inh, A3A deaminase, PHOSPHO1 inh)
CCC1(C(=O)c2ccc(Cl)cc2)C2c3ccccc3OC(=O)C21C(=O)Nc1ccccc1 (centres undefined)	rCAG binder 40
COC(=O)[C@@H]1C[C@@]2(c3ccccc3)c3ccccc3N(S(=O)(=O)c3ccccc3)[C@H]2N1C(=O)CNC/C=C(\C)CCC=C(C)C	none (no result: A3G deaminase, aDG glyco up, ALR inh, A3A deaminase, PHOSPHO1 inh)
CC1(N(O)C=C2C=CC(=O)C=C2)CCCCC1=O (centres undefined)	ALR inh 99.2
Oc1ccc(CN2CCCc3ccccc32)c2cccnc12	PHOSPHO1 inh 74.4 (no result: rCAG binder)
Cc1[nH]c2ccccc2c1C(=O)C(C)OC(=O)c1ccc(NC(=O)CC#N)cc1 (centres undefined)	ALR inh 100 (no result: PHOSPHO1 inh)
O=C(CSc1nc2cc(Cl)ccc2c(=O)n1Cc1ccco1)Nc1ccc(S(=O)(=O)N2CCOCC2)cc1	none
Cc1c(C#N)c(NC(=O)CCl)n(Cc2ccccc2)c1C	ALR inh 96
Cn1cnnc1SCC(=O)Nc1ccc(F)cc1	none (no result: ALR inh)
CCN1CCN(C2=C(NS(=O)(=O)c3ccc(Br)cc3)C(=O)c3ccccc3C2=O)CC1	aDG glyco up 7.7
COc1cc(O)c(C(CCN2CCCCC2)c2ccc(N(C)C)cc2)c(OC)c1 (centres undefined)	ALR inh 98.3
CCN(CC)c1ccc(/C=C/c2cccc[n+]2C)c(OC)c1	ALR inh 98.7
CCc1nc2ccc(C(=O)N(C)Cc3ccco3)cn2c1N(CC)Cc1cccc(Br)c1	none (no result: A3G deaminase, ALR inh, A3A deaminase, PHOSPHO1 inh)
Cc1noc(NS(=O)(=O)c2ccc(NC(=O)C(Cl)(Cl)Cl)cc2)c1C	none
CC(C)COCC(O)CCC(=O)NNC(=S)Nc1ccccc1 (centres undefined)	ALR inh 93
Cc1oc(-c2cccc(Cl)c2)nc1CN1CCC(C(=O)NC2CC2)CC1	none
Cc1[nH]c2ccccc2c1N=Nc1cc(C(=O)O)cc(C(=O)O)c1	none
O=C(CSc1nnc(-c2ccccn2)n1Cc1ccco1)c1ccc(-c2ccccc2)cc1	PHOSPHO1 inh 77
COc1ccc(NC2CCCN(C(=O)CCC(=O)c3ccc(F)cc3)C2)cc1 (centres undefined)	ALR inh 99
COc1cccc(N2CCN(C(=O)c3ccc(CS(=O)c4ccc(Cl)cc4)o3)CC2)c1 (centres undefined)	ALR inh 87.9
